# Experimental data from paper PMC4081100, “A DNA-binding-site landscape and regulatory network analysis for NAC transcription factors in Arabidopsis thaliana”.
# Key:
# Assay in all cases: universal protein binding microarray (PBM); transcription factors of Arabidopsis thaliana; high values mean tight binding
# GST-ANAC092(1-176) = biological target: T1, GST-ANAC092(1-176) (Arabidopsis thaliana, UniProt Q9FKA0 1-176); conditions: protein: recombinant; tags: GST; chain copies: 2; dsDNA, one strand shown
# T1 sequence: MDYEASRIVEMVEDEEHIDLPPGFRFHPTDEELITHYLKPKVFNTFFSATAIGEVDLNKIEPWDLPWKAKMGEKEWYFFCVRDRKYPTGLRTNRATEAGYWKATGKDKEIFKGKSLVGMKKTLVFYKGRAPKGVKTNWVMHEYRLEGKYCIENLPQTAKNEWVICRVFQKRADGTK
# Method in brief: (§1)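 Protein amounts were determined by A280 or anti-GST western blot after glutathione–Sepharose 4B purification of GST-tagged proteins induced in cells, with zinc acetate included for zinc-finger proteins. Duplicate runs at 200 to 500 nM final were done on custom all-10-mer Agilent 4 × 180K arrays made double-stranded by primer extension. The normalised enrichment score (E-score) over gapped and ungapped 8-mers is the measure of binding.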
# GST-NTL6(1-168) = GST-NTL6(1-168) (Arabidopsis thaliana, UniProt Q9SCK6 1-168); conditions: protein: recombinant; tags: GST; chain copies: 2; dsDNA, one strand shown
# Method in brief: as §1
# GST-ANAC019 NAC domain = biological target: T2, GST-ANAC019 NAC domain (Arabidopsis thaliana, UniProt Q9C932 14-162); conditions: protein: recombinant; tags: GST; chain copies: 2; dsDNA, one strand shown
# T2 sequence: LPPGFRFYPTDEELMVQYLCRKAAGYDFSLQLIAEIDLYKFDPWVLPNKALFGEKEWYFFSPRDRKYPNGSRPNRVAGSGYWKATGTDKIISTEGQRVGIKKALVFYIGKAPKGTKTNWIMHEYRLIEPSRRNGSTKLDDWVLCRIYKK
# Method in brief: as §1
# GST-ANAC055(1-171) = biological target: T3, GST-ANAC055(1-171) (Arabidopsis thaliana, UniProt Q9LDY8 1-171); conditions: protein: recombinant; tags: GST; chain copies: 2; dsDNA, one strand shown
# T3 sequence: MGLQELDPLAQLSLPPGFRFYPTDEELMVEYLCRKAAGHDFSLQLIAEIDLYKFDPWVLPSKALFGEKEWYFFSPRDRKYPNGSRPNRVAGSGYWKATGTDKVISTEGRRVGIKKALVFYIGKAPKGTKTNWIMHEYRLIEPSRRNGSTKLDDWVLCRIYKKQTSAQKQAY
# Method in brief: as §1
# GST-ATAF1 NAC domain = biological target: T4, GST-ATAF1 NAC domain (Arabidopsis thaliana, UniProt Q39013 7-158); conditions: protein: recombinant; tags: GST; chain copies: 2; dsDNA, one strand shown
# T4 sequence: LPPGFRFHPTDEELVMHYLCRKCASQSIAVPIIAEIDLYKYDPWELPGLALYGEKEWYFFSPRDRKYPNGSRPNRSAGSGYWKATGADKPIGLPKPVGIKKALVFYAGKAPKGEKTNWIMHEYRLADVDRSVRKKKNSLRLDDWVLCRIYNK
# Method in brief: as §1
# [1] = biological target: T5, GST-ANAC092(1-285) full length (Arabidopsis thaliana, UniProt Q9FKA0 1-285); conditions: protein: recombinant; tags: GST; chain copies: 2; dsDNA, one strand shown
# T5 sequence: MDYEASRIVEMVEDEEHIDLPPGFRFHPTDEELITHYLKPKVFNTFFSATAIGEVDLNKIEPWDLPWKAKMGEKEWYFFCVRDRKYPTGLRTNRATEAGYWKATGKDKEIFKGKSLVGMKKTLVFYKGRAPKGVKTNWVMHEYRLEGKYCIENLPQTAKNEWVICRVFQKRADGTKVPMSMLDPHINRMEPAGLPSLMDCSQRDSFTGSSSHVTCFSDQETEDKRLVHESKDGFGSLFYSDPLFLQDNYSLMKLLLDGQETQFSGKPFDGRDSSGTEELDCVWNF
# Method in brief: as §1
# GST-NAP(1-166) = biological target: T6, GST-NAP(1-166) (Arabidopsis thaliana, UniProt O49255 1-166); conditions: protein: recombinant; tags: GST; chain copies: 2; dsDNA, one strand shown
# T6 sequence: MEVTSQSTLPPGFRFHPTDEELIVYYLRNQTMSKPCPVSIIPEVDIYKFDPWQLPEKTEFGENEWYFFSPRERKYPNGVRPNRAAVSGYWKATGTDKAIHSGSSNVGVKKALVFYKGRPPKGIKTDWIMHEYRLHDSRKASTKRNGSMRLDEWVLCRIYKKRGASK
# Method in brief: as §1
# GST-NST2(1-184) = biological target: T7, GST-NST2(1-184) (Arabidopsis thaliana, UniProt Q9M274 1-184); conditions: protein: recombinant; tags: GST; chain copies: 2; dsDNA, one strand shown
# T7 sequence: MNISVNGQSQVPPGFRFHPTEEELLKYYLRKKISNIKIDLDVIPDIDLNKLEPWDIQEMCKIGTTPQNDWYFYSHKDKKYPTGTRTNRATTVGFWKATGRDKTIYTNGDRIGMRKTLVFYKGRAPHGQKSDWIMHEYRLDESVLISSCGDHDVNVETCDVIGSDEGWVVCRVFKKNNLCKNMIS
# Method in brief: as §1
# GST-NTL8 NAC domain = biological target: T8, GST-NTL8 NAC domain (Arabidopsis thaliana, UniProt Q9XIN7 14-156); conditions: protein: recombinant; tags: GST; chain copies: 2; dsDNA, one strand shown
# T8 sequence: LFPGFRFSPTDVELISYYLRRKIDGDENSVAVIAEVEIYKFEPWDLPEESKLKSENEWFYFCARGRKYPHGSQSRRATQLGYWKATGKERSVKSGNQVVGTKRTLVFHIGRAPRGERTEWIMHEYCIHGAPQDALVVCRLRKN
# Method in brief: as §1
# GST-SND1(1-203) = biological target: T9, GST-SND1(1-203) (Arabidopsis thaliana, UniProt Q9LPI7 1-203); conditions: protein: recombinant; tags: GST; chain copies: 2; dsDNA, one strand shown
# T9 sequence: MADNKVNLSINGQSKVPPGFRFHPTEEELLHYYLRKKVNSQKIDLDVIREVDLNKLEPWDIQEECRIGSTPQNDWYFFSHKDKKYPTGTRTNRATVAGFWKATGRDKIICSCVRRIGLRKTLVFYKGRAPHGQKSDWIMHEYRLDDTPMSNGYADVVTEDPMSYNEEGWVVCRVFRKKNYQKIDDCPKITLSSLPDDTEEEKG
# Method in brief: as §1
# GST-VND3 NAC domain = biological target: T10, GST-VND3 NAC domain (Arabidopsis thaliana, UniProt Q9FH59 12-162); conditions: protein: recombinant; tags: GST; chain copies: 2; dsDNA, one strand shown
# T10 sequence: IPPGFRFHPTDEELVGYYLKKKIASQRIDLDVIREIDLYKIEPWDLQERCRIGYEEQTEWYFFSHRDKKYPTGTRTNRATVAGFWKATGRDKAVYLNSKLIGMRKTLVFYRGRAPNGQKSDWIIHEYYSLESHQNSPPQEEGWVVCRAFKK
# Method in brief: as §1
# GST-VND7 NAC domain = biological target: T11, GST-VND7 NAC domain (Arabidopsis thaliana, UniProt Q9C8W9 9-158); conditions: protein: recombinant; tags: GST; chain copies: 2; dsDNA, one strand shown
# T11 sequence: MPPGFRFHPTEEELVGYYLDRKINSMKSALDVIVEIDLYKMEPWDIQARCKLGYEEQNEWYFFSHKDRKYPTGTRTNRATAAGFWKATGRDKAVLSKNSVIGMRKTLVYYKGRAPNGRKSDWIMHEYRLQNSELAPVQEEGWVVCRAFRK
# Method in brief: as §1
# GST-WRKY1(266-371) = GST-WRKY1(266-371) (Arabidopsis thaliana, UniProt Q9SI37 266-371); conditions: protein: recombinant; tags: GST; dsDNA, one strand shown
# Method in brief: as §1
# Chain of GST-NTL6(1-168) (Q9SCK6 1-168): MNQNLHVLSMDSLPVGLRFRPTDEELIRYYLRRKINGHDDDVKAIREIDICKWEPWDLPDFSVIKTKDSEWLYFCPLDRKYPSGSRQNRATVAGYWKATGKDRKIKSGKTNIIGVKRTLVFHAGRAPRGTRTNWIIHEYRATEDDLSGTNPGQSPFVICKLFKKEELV
# Chain of GST-WRKY1(266-371) (Q9SI37 266-371): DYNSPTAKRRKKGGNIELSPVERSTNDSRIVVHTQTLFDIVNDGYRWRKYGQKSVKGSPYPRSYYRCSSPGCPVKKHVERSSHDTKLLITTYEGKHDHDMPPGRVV
Sequence,binding signal (GST-ANAC092(1-176)),binding signal (GST-NTL6(1-168)),binding signal (GST-ANAC019 NAC domain),binding signal (GST-ANAC055(1-171)),binding signal (GST-ATAF1 NAC domain),binding signal [1],binding signal (GST-NAP(1-166)),binding signal (GST-NST2(1-184)),binding signal (GST-NTL8 NAC domain),binding signal (GST-SND1(1-203)),binding signal (GST-VND3 NAC domain),binding signal (GST-VND7 NAC domain),binding signal (GST-WRKY1(266-371))
ACGTAAAG,0.402 E-score,0.0957 E-score,0.367 E-score,0.317 E-score,0.301 E-score,0.421 E-score,0.255 E-score,0.319 E-score,0.0757 E-score,0.41 E-score,0.359 E-score,0.283 E-score,0.103 E-score
ATTACGTG,0.457 E-score,0.112 E-score,0.468 E-score,0.432 E-score,0.372 E-score,0.462 E-score,0.419 E-score,0.296 E-score,0.146 E-score,0.252 E-score,0.446 E-score,0.437 E-score,0.127 E-score
AAAAGTCA,0.142 E-score,0.1 E-score,0.185 E-score,0.157 E-score,0.241 E-score,0.241 E-score,0.08 E-score,0.274 E-score,0.128 E-score,0.257 E-score,0.13 E-score,0.122 E-score,0.461 E-score
ACGTAACG,0.423 E-score,0.0652 E-score,0.436 E-score,0.389 E-score,0.348 E-score,0.438 E-score,0.411 E-score,0.272 E-score,0.118 E-score,0.415 E-score,0.359 E-score,0.409 E-score,0.078 E-score
CTACGTCA,0.0986 E-score,–,0.133 E-score,0.129 E-score,0.166 E-score,0.318 E-score,0.148 E-score,0.31 E-score,–,0.452 E-score,0.144 E-score,0.176 E-score,0.137 E-score
ATGACGTG,0.458 E-score,–,0.311 E-score,0.366 E-score,0.317 E-score,0.463 E-score,0.36 E-score,0.258 E-score,–,0.326 E-score,0.366 E-score,0.322 E-score,0.0849 E-score
CGTATACG,0.195 E-score,–,0.354 E-score,0.363 E-score,0.407 E-score,0.283 E-score,0.397 E-score,0.0918 E-score,–,0.0859 E-score,0.321 E-score,0.395 E-score,0.0731 E-score
CACGTCAG,0.336 E-score,–,0.261 E-score,0.19 E-score,0.203 E-score,0.407 E-score,0.154 E-score,–,–,0.0864 E-score,0.127 E-score,0.214 E-score,0.081 E-score
ATTACTTC,0.31 E-score,0.415 E-score,0.168 E-score,0.223 E-score,0.176 E-score,0.34 E-score,–,0.267 E-score,0.406 E-score,0.347 E-score,0.208 E-score,0.14 E-score,0.097 E-score
AAGTCTAC,0.0876 E-score,0.202 E-score,–,0.158 E-score,0.0826 E-score,–,–,0.103 E-score,–,0.0865 E-score,0.0561 E-score,0.0651 E-score,0.412 E-score
ACGCAAGA,0.449 E-score,0.116 E-score,0.243 E-score,0.264 E-score,0.156 E-score,0.456 E-score,0.285 E-score,0.315 E-score,0.128 E-score,0.405 E-score,0.252 E-score,0.194 E-score,0.123 E-score
ATAACGTA,0.418 E-score,0.119 E-score,–,0.19 E-score,0.289 E-score,0.423 E-score,0.187 E-score,0.37 E-score,–,0.465 E-score,0.334 E-score,0.156 E-score,0.0761 E-score
AAGGAAAG,0.261 E-score,0.398 E-score,0.104 E-score,0.181 E-score,0.0767 E-score,0.186 E-score,–,0.239 E-score,0.467 E-score,0.262 E-score,0.0708 E-score,0.117 E-score,0.0652 E-score
